# Laboratory results reported in article PMC7862700, “An all-to-all approach to the identification of sequence-specific readers for epigenetic DNA modifications on cytosine”.
# Key:
# Assay in all cases: DAPPL (digital affinity profiling via proximity ligation, sequencing); 10 mM Tris-HCl pH 7.5, 50 mM NaCl, 1 mM DTT, 4% glycerol, room temperature, 30 min; GST-TFs on glutathione beads, 16-mer random dsDNA library, 0.1% formaldehyde crosslink after washing; high values mean tight binding
# Details in all cases: protein: recombinant; tags: N-terminal GST; dsDNA, one strand shown
# ELF4 = ELF4 (Homo sapiens, UniProt Q99607 1-663)
# Outline: (§1)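 Pools were built from human transcription factors expressed in yeast as GST fusions, captured on glutathione beads and DNA-barcoded, along with a tag-only sample. Incubation with 200 nmole of a 16-mer random double-stranded DNA library lasted 30 min at room temperature in Tris/NaCl/DTT/glycerol buffer, and was followed by washing, 0.1% formaldehyde crosslinking, proximity ligation, PCR amplification and Illumina NextSeq500 sequencing. Binding signal is the quotient of each hexamer's read frequency for a factor and its frequency for the tag-only sample.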
# ETV2 = biological target: T1, ETV2 (Homo sapiens, UniProt O00321 1-342)
# T1 sequence: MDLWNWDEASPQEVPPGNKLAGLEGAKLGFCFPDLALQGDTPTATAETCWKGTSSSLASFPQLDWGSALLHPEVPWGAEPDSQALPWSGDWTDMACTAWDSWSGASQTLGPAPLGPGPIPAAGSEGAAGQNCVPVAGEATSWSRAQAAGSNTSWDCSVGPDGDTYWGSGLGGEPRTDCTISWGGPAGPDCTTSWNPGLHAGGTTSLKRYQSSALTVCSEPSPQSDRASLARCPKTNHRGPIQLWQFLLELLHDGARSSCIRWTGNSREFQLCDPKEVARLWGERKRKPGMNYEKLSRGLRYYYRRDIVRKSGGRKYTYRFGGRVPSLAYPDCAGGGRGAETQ
# Outline: as §1
# ELF3 = biological target: T2, ELF3 (Homo sapiens, UniProt P78545 1-371)
# T2 sequence: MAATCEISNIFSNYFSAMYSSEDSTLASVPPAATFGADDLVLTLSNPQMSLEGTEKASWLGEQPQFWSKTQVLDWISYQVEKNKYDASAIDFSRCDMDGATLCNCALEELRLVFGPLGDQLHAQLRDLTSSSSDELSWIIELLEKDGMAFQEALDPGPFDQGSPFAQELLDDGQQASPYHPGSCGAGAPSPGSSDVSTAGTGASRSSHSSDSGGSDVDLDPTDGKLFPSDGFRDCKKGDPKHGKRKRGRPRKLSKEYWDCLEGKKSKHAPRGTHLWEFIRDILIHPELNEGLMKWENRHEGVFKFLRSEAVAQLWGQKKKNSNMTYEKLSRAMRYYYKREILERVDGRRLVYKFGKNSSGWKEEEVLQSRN
# Outline: as §1
# ETV1 = ETV1 (Homo sapiens, UniProt P50549 1-477)
# Outline: as §1
# ERF = biological target: T3, ERF (Homo sapiens, UniProt P50548 1-548)
# T3 sequence: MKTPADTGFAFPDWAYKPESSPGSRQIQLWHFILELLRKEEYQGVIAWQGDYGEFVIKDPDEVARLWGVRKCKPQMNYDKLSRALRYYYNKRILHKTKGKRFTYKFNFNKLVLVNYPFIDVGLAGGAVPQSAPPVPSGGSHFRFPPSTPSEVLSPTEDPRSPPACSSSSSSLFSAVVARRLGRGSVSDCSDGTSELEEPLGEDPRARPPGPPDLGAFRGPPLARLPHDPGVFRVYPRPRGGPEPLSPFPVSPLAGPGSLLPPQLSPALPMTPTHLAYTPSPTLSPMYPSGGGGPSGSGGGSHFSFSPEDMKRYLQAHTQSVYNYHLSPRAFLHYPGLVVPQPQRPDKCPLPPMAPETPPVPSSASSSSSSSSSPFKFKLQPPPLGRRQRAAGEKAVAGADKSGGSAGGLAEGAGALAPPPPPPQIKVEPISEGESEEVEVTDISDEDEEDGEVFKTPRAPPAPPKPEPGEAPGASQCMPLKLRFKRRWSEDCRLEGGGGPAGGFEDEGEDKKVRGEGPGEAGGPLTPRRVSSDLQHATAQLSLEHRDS
# Outline: as §1
# ETV3L = biological target: T4, ETV3L (Homo sapiens, UniProt Q6ZN32 1-361)
# T4 sequence: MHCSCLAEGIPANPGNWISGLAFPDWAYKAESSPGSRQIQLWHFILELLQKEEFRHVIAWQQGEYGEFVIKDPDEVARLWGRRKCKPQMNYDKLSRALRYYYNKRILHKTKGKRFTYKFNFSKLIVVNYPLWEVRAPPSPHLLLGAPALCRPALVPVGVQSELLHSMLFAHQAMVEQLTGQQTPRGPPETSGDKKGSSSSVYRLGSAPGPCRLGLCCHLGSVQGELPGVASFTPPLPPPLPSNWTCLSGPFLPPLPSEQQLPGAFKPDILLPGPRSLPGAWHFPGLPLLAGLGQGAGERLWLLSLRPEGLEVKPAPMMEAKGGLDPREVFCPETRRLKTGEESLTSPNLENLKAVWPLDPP
# Outline: as §1
# ETS2 = biological target: T5, ETS2 (Homo sapiens, UniProt P15036 1-469)
# T5 sequence: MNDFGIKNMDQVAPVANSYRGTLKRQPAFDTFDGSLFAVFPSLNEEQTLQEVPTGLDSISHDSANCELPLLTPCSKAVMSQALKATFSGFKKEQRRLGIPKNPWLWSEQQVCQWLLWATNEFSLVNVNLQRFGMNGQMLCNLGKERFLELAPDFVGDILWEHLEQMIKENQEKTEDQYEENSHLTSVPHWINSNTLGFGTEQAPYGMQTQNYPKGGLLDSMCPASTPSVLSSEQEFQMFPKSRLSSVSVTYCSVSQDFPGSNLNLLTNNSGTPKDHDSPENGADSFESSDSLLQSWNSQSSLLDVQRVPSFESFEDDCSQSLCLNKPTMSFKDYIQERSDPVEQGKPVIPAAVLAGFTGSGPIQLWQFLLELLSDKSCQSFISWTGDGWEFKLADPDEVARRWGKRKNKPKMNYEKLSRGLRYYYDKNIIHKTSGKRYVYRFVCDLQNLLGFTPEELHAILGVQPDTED
# Outline: as §1
# ETV7 = biological target: T6, ETV7 (Homo sapiens, UniProt Q9Y603 1-341)
# T6 sequence: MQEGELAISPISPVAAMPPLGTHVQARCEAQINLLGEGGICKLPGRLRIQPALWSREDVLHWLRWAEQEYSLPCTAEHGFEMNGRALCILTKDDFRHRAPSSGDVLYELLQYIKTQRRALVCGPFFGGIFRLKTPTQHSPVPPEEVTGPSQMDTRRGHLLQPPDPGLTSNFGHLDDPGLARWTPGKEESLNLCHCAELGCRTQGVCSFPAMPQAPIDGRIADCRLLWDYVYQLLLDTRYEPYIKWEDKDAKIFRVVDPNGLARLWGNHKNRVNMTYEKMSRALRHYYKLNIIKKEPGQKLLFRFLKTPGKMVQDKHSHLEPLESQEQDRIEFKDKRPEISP
# Outline: as §1
# ETV3 = biological target: T7, ETV3 (Homo sapiens, UniProt P41162-2 1-143)
# T7 sequence: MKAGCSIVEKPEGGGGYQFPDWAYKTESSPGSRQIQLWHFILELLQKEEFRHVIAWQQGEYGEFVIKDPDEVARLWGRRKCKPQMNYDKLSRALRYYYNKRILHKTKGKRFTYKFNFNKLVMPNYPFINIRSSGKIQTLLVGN
# Outline: as §1
# ETV6 = ETV6 (Homo sapiens, UniProt P41212 1-452)
# Outline: as §1
# ETV1, sequence (P50549 whole entry): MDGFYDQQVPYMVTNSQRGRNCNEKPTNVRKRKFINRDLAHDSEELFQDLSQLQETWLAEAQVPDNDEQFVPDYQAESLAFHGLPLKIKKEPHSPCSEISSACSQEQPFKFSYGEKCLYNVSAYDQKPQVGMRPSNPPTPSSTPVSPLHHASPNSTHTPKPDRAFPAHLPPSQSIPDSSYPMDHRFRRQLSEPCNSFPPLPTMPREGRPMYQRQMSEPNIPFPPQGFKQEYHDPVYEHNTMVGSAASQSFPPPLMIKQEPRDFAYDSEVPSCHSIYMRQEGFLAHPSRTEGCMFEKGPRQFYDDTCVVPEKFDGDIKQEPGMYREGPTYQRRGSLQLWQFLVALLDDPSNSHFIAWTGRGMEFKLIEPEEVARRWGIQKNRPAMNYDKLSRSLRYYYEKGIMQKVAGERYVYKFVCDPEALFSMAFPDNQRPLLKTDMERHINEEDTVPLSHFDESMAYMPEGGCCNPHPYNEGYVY
# ETV6, sequence (P41212 whole entry): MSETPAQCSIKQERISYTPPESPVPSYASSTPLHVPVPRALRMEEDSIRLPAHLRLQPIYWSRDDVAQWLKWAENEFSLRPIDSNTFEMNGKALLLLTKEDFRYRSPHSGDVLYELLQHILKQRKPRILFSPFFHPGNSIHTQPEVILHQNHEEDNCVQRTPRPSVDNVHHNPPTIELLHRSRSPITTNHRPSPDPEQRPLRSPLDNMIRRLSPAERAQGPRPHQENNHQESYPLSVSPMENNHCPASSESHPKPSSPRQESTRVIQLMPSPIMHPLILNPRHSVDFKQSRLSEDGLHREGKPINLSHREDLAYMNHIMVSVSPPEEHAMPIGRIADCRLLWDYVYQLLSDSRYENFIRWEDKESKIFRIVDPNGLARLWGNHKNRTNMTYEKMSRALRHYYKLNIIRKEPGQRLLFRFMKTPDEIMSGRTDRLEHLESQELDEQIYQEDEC
# ELF4, sequence (Q99607 whole entry, the tested form may be a part): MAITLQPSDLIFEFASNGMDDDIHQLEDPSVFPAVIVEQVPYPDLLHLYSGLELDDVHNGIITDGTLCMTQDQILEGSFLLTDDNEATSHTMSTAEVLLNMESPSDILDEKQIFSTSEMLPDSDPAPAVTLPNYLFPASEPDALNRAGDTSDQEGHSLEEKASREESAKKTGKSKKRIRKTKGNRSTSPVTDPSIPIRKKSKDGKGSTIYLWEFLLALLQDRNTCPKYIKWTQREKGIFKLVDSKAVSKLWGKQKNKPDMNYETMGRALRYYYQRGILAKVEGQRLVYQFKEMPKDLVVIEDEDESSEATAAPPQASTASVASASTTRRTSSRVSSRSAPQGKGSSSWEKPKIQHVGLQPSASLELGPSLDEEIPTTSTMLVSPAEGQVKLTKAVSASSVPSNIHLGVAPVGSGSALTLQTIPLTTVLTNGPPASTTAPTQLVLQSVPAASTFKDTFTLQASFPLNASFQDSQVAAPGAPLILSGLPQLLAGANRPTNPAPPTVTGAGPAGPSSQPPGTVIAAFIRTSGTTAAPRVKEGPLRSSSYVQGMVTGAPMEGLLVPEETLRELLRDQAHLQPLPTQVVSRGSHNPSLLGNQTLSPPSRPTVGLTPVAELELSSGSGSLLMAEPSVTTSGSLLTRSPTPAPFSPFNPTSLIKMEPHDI
sequence,measurement,setting,value
CGTCGC,binding signal,ELF4,"1.06 fold enrichment (6-mer frequency, TF over GST control)"
same,binding signal,ETV2,"1.2 fold enrichment (6-mer frequency, TF over GST control)"
same,binding signal,ELF3,"1.1 fold enrichment (6-mer frequency, TF over GST control)"
same,binding signal,ETV1,"1.3 fold enrichment (6-mer frequency, TF over GST control)"
same,binding signal,ERF,"1.3 fold enrichment (6-mer frequency, TF over GST control)"
same,binding signal,ETV3L,"1.13 fold enrichment (6-mer frequency, TF over GST control)"
same,binding signal,ETS2,"1.14 fold enrichment (6-mer frequency, TF over GST control)"
same,binding signal,ETV7,"1.23 fold enrichment (6-mer frequency, TF over GST control)"
same,binding signal,ETV3,"1.2 fold enrichment (6-mer frequency, TF over GST control)"
same,binding signal,ETV6,"1.2 fold enrichment (6-mer frequency, TF over GST control)"
